The values that follow come from PubChem BioAssay (NCI).

The panel holds about 83,000 compounds, 20% with a hit somewhere; the sample as a whole holds those more often.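 Plates (96-well) were seeded with cells, treated with compound at one concentration, and incubated for 48 hours before percent growth was determined.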 Unmarked numbers belong to inactive results. Active and inactive are the calls of the source. The calls were made as follows: active = growth percent below 10; inactive = the rest.

Some test systems named below: SK-MEL-2 melanoma; EKVX NSCLC; SN12C renal; UO-31 renal; TK-10 renal; ACHN renal; CAKI-1 renal; A498 renal; CCRF-CEM leukemia; MOLT-4 leukemia; SR leukemia; RPMI-8226 leukemia; OVCAR-8 ovarian; OVCAR-5 ovarian; OVCAR-4 ovarian; SK-OV-3 ovarian; IGROV1 ovarian; OVCAR-3 ovarian; HS 578T breast; NCI/ADR-RES ovarian.
What all share (assay): NCI-60 one-dose screen, 48 h (100 = growth as untreated, 0 = no growth, -100 = all killed)
Holding throughout (conditions): 10 µM unless noted

As for `CN1C2CCC1/C(=C\c1ccc(F)cc1)C(=O)/C2=C/c1ccc(F)cc1`, the growth is 50% with SK-MEL-2 melanoma; 60.4% with EKVX NSCLC; 37.8% with SN12C renal; 49.7% in the assay on UO-31 renal; 73.1% with TK-10 renal; 55.5% in the assay with ACHN renal. The growth with CAKI-1 renal is 54.8%; with A498 renal it was 73.3%; with CCRF-CEM leukemia, 16.5%; in the assay with MOLT-4 leukemia, 9.91% (active); in the assay with SR leukemia, 21.6%; in the assay with RPMI-8226 leukemia, 11%. Also, the growth in the assay on OVCAR-8 ovarian was -19.8% (active); in the assay on OVCAR-5 ovarian, 72.3%; in the assay on OVCAR-4 ovarian it was 39.1%; in the assay with SK-OV-3 ovarian it was 79.8%; with IGROV1 ovarian, 61.9%; in the assay with OVCAR-3 ovarian it was 21%. Moreover, the growth was 75% in the assay with HS 578T breast and 20.2% in the assay on NCI/ADR-RES ovarian.

Regarding `COc1cc(C)c(Cl)cc1C1=NN(c2ccc(S(N)(=O)=O)cc2)C(/C=C/c2ccccc2)C1` (stereo not drawn), the growth is 74.6% in the assay with SK-MEL-2 melanoma; 49.3% with EKVX NSCLC; 20.6% with SN12C renal; 44.9% with UO-31 renal; 46% in the assay with TK-10 renal; 15% in the assay with ACHN renal. Further, the growth in the assay on CAKI-1 renal was 59.5%; in the assay with A498 renal, 64.4%; with CCRF-CEM leukemia, 54.5%; in the assay on MOLT-4 leukemia it was 49.9%; with SR leukemia, 66.7%; in the assay with RPMI-8226 leukemia, 35.8%. The growth is 31.7% with OVCAR-8 ovarian; 104% in the assay with OVCAR-5 ovarian; 28.1% in the assay on OVCAR-4 ovarian; 88.8% in the assay on SK-OV-3 ovarian; 45.8% with IGROV1 ovarian; 86.8% with HS 578T breast.

`COc1ccc(/C=C/c2nc3ccccc3c(=O)n2-c2ccc(C#Cc3ccc(C(C)(C)C)cc3)cc2C)c(OC)c1`: the growth was 104% in the assay on SK-MEL-2 melanoma; 85.1% in the assay on EKVX NSCLC; 89.6% in the assay with SN12C renal; 79.5% in the assay with UO-31 renal; 101% in the assay on TK-10 renal; 105% in the assay with ACHN renal. Besides, the growth was 76.9% with CAKI-1 renal; 110% in the assay with A498 renal; 75.8% in the assay with CCRF-CEM leukemia; 76.5% with MOLT-4 leukemia; 42% in the assay with SR leukemia; 52% in the assay on RPMI-8226 leukemia. For the same compound, the growth is 110% with OVCAR-8 ovarian; 120% with OVCAR-5 ovarian; 97.9% with OVCAR-4 ovarian; 103% in the assay on SK-OV-3 ovarian; 109% in the assay with IGROV1 ovarian; 87.5% in the assay on OVCAR-3 ovarian. Besides, the growth with NCI/ADR-RES ovarian is 105%.

For `C[Si](C)(C)C(c1ccccc1)c1ccccc1`, the growth in the assay with SK-MEL-2 melanoma was 127%; in the assay with EKVX NSCLC, 109%; in the assay on SN12C renal, 102%; with UO-31 renal, 82.3%; in the assay with TK-10 renal, 108%; with ACHN renal, 93.1%. Moreover, the growth is 86.2% in the assay on CAKI-1 renal; 99.7% with A498 renal; 79.4% in the assay with CCRF-CEM leukemia; 81.8% in the assay with MOLT-4 leukemia; 86.8% in the assay with SR leukemia; 91.6% in the assay with RPMI-8226 leukemia. Further, the growth was 102% in the assay with OVCAR-8 ovarian; 110% with OVCAR-5 ovarian; 109% in the assay with OVCAR-4 ovarian; 98.4% in the assay on SK-OV-3 ovarian; 97.1% in the assay with IGROV1 ovarian; 98.9% in the assay on HS 578T breast. Moreover, the growth in the assay on NCI/ADR-RES ovarian is 98.9%.

On to `CCOC(=O)c1ccc(NC(=O)CSC(N)=O)cc1`, for which the growth with SK-MEL-2 melanoma was 98.6%; in the assay on EKVX NSCLC, 128%; in the assay on SN12C renal it was 107%; with UO-31 renal, 56.6%; in the assay on TK-10 renal, 113%; in the assay on ACHN renal it was 102%. Further, the growth in the assay on CAKI-1 renal was 108%; with A498 renal it was 111%; with CCRF-CEM leukemia it was 103%; with MOLT-4 leukemia it was 84.6%; with SR leukemia, 96.8%; with RPMI-8226 leukemia, 87.3%. The growth was 100% in the assay on OVCAR-8 ovarian; 99.1% in the assay with OVCAR-5 ovarian; 122% in the assay on OVCAR-4 ovarian; 128% with SK-OV-3 ovarian; 92% with IGROV1 ovarian; 105% with HS 578T breast. Further, the growth in the assay with NCI/ADR-RES ovarian is 99.3%.

Take `Cc1ccncc1NC=O`: the growth in the assay with SK-MEL-2 melanoma was 108%; with EKVX NSCLC, 101%; in the assay with SN12C renal, 110%; with UO-31 renal it was 96.2%; with TK-10 renal, 102%; in the assay on ACHN renal, 115%. The growth was 95.8% in the assay on CAKI-1 renal; 103% in the assay on A498 renal; 104% with CCRF-CEM leukemia; 108% with MOLT-4 leukemia; 93.8% with SR leukemia; 99.9% in the assay on RPMI-8226 leukemia. In addition, the growth in the assay on OVCAR-8 ovarian was 104%; in the assay on OVCAR-5 ovarian, 110%; in the assay on OVCAR-4 ovarian it was 108%; with SK-OV-3 ovarian, 110%; with IGROV1 ovarian it was 114%; in the assay with HS 578T breast it was 109%. Also, the growth with NCI/ADR-RES ovarian is 107%.

Consider `CC1OC(n2c3ccccc3c3c4c(c5c6ccccc6[nH]c5c32)C(=O)N(CCN2CCOCC2)C4=O)CC(O)C1O` (stereo not drawn), for which the growth in the assay with SK-MEL-2 melanoma is 99.7%; with EKVX NSCLC, 56.7%; in the assay with SN12C renal, 19.8%; in the assay on UO-31 renal it was 25.5%; with TK-10 renal it was 58.5%; in the assay on ACHN renal, 8.9% (active). Moreover, the growth with CAKI-1 renal is 14.9%; in the assay with A498 renal it was 47.5%; with CCRF-CEM leukemia it was 27%; with MOLT-4 leukemia, 6.7% (active); in the assay with SR leukemia it was 10.7%; in the assay on RPMI-8226 leukemia, 27.8%. Moreover, the growth with OVCAR-8 ovarian is 32.4%; with OVCAR-5 ovarian it was 61.7%; with OVCAR-4 ovarian, 46.5%; in the assay on SK-OV-3 ovarian it was 6.84% (active); with IGROV1 ovarian it was 48.3%; in the assay with OVCAR-3 ovarian, 48.2%. The growth in the assay on HS 578T breast was 63.6%; with NCI/ADR-RES ovarian, 26.4%.

Take `Nc1c(C(=O)Nc2cccc(Cl)c2)sc2nc3c(cc12)C(=O)CCC3`: the growth was 69.7% in the assay on SK-MEL-2 melanoma; 58.2% in the assay on EKVX NSCLC; 54.4% in the assay with SN12C renal; 57.1% in the assay on UO-31 renal; 65% in the assay with TK-10 renal; 54.2% in the assay on ACHN renal. Moreover, the growth is 40.3% with CAKI-1 renal; 49.3% in the assay with A498 renal; 13.5% with CCRF-CEM leukemia; 57.1% with MOLT-4 leukemia; 39.1% with SR leukemia; 51.8% in the assay with RPMI-8226 leukemia. Moreover, the growth with OVCAR-8 ovarian is 75.3%; in the assay on OVCAR-5 ovarian, 58.3%; in the assay with OVCAR-4 ovarian, 60.4%; in the assay with SK-OV-3 ovarian, 35.2%; in the assay with IGROV1 ovarian it was 52.4%; in the assay on HS 578T breast, 4.53% (active). Moreover, the growth in the assay with NCI/ADR-RES ovarian was 17.7%.
